# D1 agonist = human D1 receptor agonism; P21728; HEK293 T-REx D1 cells, calcium flux, agonist mode; activation, % at 2 µM; 1% of 360,000 active; AID 504660; in the data active = activation above about 30%; note: 0% is about no effect
# Target sequence (P21728 whole entry, looked up): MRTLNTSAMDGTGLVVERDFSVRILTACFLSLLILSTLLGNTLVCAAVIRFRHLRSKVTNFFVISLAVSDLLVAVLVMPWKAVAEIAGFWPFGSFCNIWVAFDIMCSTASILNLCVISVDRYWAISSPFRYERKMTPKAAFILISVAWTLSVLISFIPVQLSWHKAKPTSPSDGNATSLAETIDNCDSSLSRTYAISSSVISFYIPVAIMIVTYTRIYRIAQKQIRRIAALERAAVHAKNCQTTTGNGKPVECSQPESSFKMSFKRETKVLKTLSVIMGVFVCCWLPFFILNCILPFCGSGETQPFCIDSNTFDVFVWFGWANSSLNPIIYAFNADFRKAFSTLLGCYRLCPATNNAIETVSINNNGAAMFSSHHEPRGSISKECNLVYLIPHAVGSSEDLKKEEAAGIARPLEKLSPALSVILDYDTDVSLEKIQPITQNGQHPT
#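 Tetracycline-induced HEK293 TREx D1 cells, force-coupled to calcium signalling, were dye-loaded with a no-wash calcium kit. Compound was pin-added after a 10 s baseline. Fluorescence was read kinetically at 1 cycle/s for 180 s, with calcium rises flagged as agonism.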
# DRD3 antagonist = blocks the human D3 dopamine receptor; P35462; D3R cells, DiscoveRx beta-arrestin luminescence, antagonist mode; stronger effect = lower value; max response, negative = inhibition, %; 2.5% of 360,000 active; AID 652054; in the data active = max response below about -50%; inconclusive = no clear call, values can overlap the other calls; note: % is set by controls: 0 for no effect and ±100 for the full control effect
#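 Cells plated overnight at 1500 cells/well, then exposed to library compounds with dopamine controls for 90 minutes at 37 degrees C. DiscoveRx reagent added for 30–60 minutes at room temperature; luminescence read, quantitative HTS format.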
# DRD3 agonist = activates the human D3 dopamine receptor. P35462. D3R DiscoveRx beta-arrestin cells, luminescence, 90 min. max activation, %. 0.58% of 410,000 active; in the data active = max activation above about 30%; note: 0% is about no effect
#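 Cells at 1500/well, incubated overnight, then treated with pinned compounds (dopamine as control) for 90 min at 37 degrees C. DiscoveRx reagent added for 30 - 60 minutes at room temperature; luminescence read.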
# D1 antagonist = human D1 dopamine receptor antagonism. P21728. HEK293 TREx D1 cells, calcium flux, dopamine EC80; stronger effect = lower value. activity change, negative = inhibition, % at 10 µM. 3.2% of 360,000 active. AID 504652; in the data active = activity change below about -30%; note: % is set by controls: 0 for no effect and ±100 for the full control effect
#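 Kinetic fluorescence of a calcium dye serves as the read-out. D1-expressing Hek293 Trex cells, induced overnight at 30 C, are exposed to compound for 180 s before an EC80 dopamine addition, then read 180 s further.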
# D1 potentiator = enhances dopamine response at the human D1 receptor. HEK293 TREx D1 cells, calcium flux, dopamine EC20 potentiation. potentiation, % at 10 µM. 0.036% of 360,000 active. AID 504651; in the data active = potentiation above about 30%; note: 0% is about no effect
# An asterisk follows results filed as active; ? = inconclusive; · = no result given; ! = a repeat was not active. Shown are actives, neighbours in structure and some others; about 6% of the full set was active somewhere.
SMILES,D1 agonist,DRD3 antagonist,DRD3 agonist,D1 antagonist,D1 potentiator
CCOC(=O)C1CCCN(Cc2cc(Br)c(OC)cc2OC)C1 (configuration not stated),1,?,-33,0,-4
Cc1sc2ncnc(SCC(=O)N3CCCC(C(F)(F)F)C3)c2c1C (configuration not stated),1,13,-9,-38*,6
O=C(Nc1cccc(Oc2ccccc2)c1)C1Cc2c(-c3ccc4c(c3)OCO4)ccnc2O1 (configuration not stated),·,-15,-9,·,·
CC(=O)NS(=O)(=O)c1cccnc1Nc1cccc(Cl)c1C,1,-11,-2,-33*,-2
COc1ccccc1CNC(=O)COC(=O)C1=COCCO1,0,4,-1,-66*,1
OC(COc1ccccc1)CN1CCN(CC(O)COc2ccccc2)CC1 (configuration not stated),4,-30,-22,-1,-8
CCOc1ccccc1NC(=O)c1c(C)cc(C)nc1SCC(=O)c1cccc(OC)c1,2,·,2,6,1
CCC(CC)c1nn2c(=O)cc(COc3ccc(NC(=O)c4ccc(Cl)cc4)cc3)nc2s1,-1,·,2,5,-1
CCc1ccccc1NC(=O)CSc1nnc(-c2cc(OC)c(OC)c(OC)c2)o1,3,·,-22,-7,-1
Cc1ccc(OCCCN(C)C)c(Br)c1,1,4,-20,6,-2
C/C(=N\NC(=O)c1ccc(CSc2nncn2C)cc1)c1ccc(Cl)cc1,3,0,-4,-32*,-2
CCOc1c2ccc(C(=O)NCCc3cccs3)cc2nn1CC,4,1,-25,-14,-3
O=C(COC(=O)CCC(=O)c1ccc(F)cc1)NCc1ccco1,0,-7,-4,-32*,-8
CC[C@H]1OC(=O)[C@H](C)C(=O)[C@H](C)[C@@H](O[C@@H]2O[C@H](C)C[C@H](N(C)C)[C@H]2O)[C@](C)(OC)C[C@@H](C)C(=O)[C@H](C)[C@H]2N(CCCCn3cnc(-c4cccnc4)c3)C(=O)O[C@]12C,·,·,-5,·,·
CCN(CC)C(=O)/C(C#N)=C/c1cc(O)c(O)c([N+](=O)[O-])c1,·,·,4,·,·
CC(=O)c1ccc(N2C(=O)N(CC(=O)c3ccc(F)cc3)c3ccccc3S2(=O)=O)cc1,8,·,-10,-12,-5
Cc1ccc(Cl)cc1N1CCN(C(=O)c2ccc(NC(=O)c3nsc4ccccc34)cc2)CC1,8,·,-1,-6,-3
O=C(NCCN1CCN(C(=O)c2c(F)cccc2F)CC1)C(=O)Nc1ccc(Cl)cc1,0,24,11,-11,-8
CCc1cc(C(=O)c2ccc(Br)cc2)c(NC(=O)CN(CC)CC)s1,7,-62*,2,4,7
CCn1c(C(=O)NCCCN2CCc3ccccc3C2)cc2sccc21,2,-73*,-54,-6,-7
COc1ccc(C[C@H]2CN3C(=NC[C@H]3C)N2CCNC(=O)c2ccc(C)c(Br)c2)cc1,2,-57*,-47,17,-6
O=C(CN1CCN(Cc2ccc3c(c2)OCO3)CC1)Nc1cc(S(=O)(=O)N2CCCC2)ccc1Cl,7,-18,-10,-8,-8
CCc1ccc(-n2c(=O)c3c4c(sc3n(CC(=O)c3ccc(Br)cc3)c2=O)CCC4)cc1,3,·,-10,-7,1
CC(C)N(CCC(=O)c1ccc2ccccc2c1)Cc1ccccc1,1,-132*,-76,-32*,-7
O=C(c1ccccc1F)N1CCN(C2CCC(c3ccccc3)CC2)CC1 (configuration not stated),0,-17,-4,-26,-3
SMILES,D1 agonist,DRD3 antagonist,DRD3 agonist,D1 antagonist,D1 potentiator
CCCCC(=O)Nc1nc2c(OC)cc([N+](=O)[O-])cc2s1,2,8,-6,-34*,-8
O=C(NCc1ccccc1)C(CCc1ccccc1)n1c(=O)c(-c2ccccc2)nc2ccccc21 (configuration not stated),·,-71*,-15,·,·
CCCc1cc(=O)n2[nH]c(NCc3ccccc3Cl)nc2n1,3,25,-6,0,2
C=CCN1C(=O)C(CC(=O)Nc2ccc(C)cc2)SC1=Nc1c(C)n(C)n(-c2ccccc2)c1=O (configuration not stated),1,10,1,-1,0
COc1ccc(Br)cc1CC1C(=O)Nc2ccccc21 (configuration not stated),14,·,10,-11,3
Cc1ccc(-n2c(=O)c3c(c4cc(C)ccc4n3C)n(CC(=O)NCCC3=CCCCC3)c2=O)cc1,-1,·,-3,5,2
COc1cccc(CNC(=O)CSc2ccc(-c3sc(-c4ccccc4)nc3C)nn2)c1,3,·,19,8,-2
CCOC(=O)c1nn(-c2ccc(C)cc2)c(=O)cc1OCC(=O)Nc1cccc(OC)c1,4,-10,-8,-58*,-6
COc1ccc(CCNS(=O)(=O)c2ccc(F)c(C(=O)Nc3ccc(Cl)cc3)c2)cc1OC,0,·,3,-30,-3
Cn1c(C(=O)NCCCN2CCN(c3ccccc3F)CC2)cc2c(=O)n(C)c3ccccc3c21,-1,-73*,-1,-4,·
O=S(=O)(NCCN1CCOCC1)c1cc(Cl)c(Cl)cc1Cl,6,3,1,-31*,-5
CCCCNCCCOc1cccc(Cl)c1Cl,18,-81*,-21,-3,-5
Cc1ccc(N=Cc2cc(Cc3ccccc3Cl)cc([N+](=O)[O-])c2O)c(O)c1,25,-74*,-9,-11,5
Cn1cc(S(=O)(=O)c2ccccc2)c(=O)c2cc(F)c(N3CCOCC3)cc21,10,-3,3,-85*!,-5
COc1ccc(CN2CCN(c3ncccn3)CC2)c(C)c1C,-3,-20,71*,7,5
CCCOc1ccc(NC(=O)CC2C(=O)N(CC)C(=S)N2CCCN2CCN(Cc3ccccc3)CC2)cc1 (configuration not stated),13,-18,-22,-34*,-7
CC(C)C[C@@H](CNCC(=O)[C@H](CC(=O)O)NC(=O)c1[nH]cnc1C(=O)N[C@H](CN)CC(C)C)NC(=O)c1nc[nH]c1C(=O)N[C@@H](Cc1ccccc1)C(=O)O,·,-72*,-45,·,·
O=c1ccc(-c2ccccc2)nn1Cc1c(F)cccc1Cl,0,·,6,-22,1
O=C(O)c1ccc(CNCc2ccc(Cl)cc2)s1,1,·,-3,3,-3
CCOC(=O)c1sc2nc(CSc3ccccc3)nc(NCCN(C)C)c2c1C,50*,-21,-15,-20,-10
CCCCn1c(C)cc2c(c1=O)C1O[C@](c3ccsc3)(Cc3ccccc31)O2,2,·,·,5,4
O=c1[nH][nH]c(C(F)(F)F)c1C=NCc1ccc(Cl)cc1,4,-84*,-3,6,0
Fc1ccc(Oc2nc(-c3ccccc3)nnc2C(F)(F)F)cc1,0,-24,-1,-10,6
O=C(NC1CCCCC1)C(c1ccccc1F)N(C(=O)c1csnn1)C1CCCC1 (configuration not stated),61*,-5,-7,-23,·

# Compound activity: PubChem BioAssay, National Center for Advancing Translational Sciences (NCATS)
